PubChem BioAssay AID504500 (NMMLSC, 2011)
Results with a measured potency or affinity are listed apart. Calls of active or inactive are those of the source.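 The calls were made as follows: active = compounds whose curve fit is tight, with span above 25% and half-effect concentration below 10 µM; inactive = the rest.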

Each molecule was assayed against Beta-adrenergic receptor kinase 1 (Homo sapiens) (UniProt P25098) (assay: aptamer displacement from bead-bound GRK2 – biochemical, cherry pick 1, bead flow cytometry, dose response (AID 504500)). Settings: bead-bound biotinylated GRK2, FAM-aptamer displacement; series mostly up to 33 µM.
Sequence of Beta-adrenergic receptor kinase 1 (Homo sapiens) (P25098 whole entry, looked up): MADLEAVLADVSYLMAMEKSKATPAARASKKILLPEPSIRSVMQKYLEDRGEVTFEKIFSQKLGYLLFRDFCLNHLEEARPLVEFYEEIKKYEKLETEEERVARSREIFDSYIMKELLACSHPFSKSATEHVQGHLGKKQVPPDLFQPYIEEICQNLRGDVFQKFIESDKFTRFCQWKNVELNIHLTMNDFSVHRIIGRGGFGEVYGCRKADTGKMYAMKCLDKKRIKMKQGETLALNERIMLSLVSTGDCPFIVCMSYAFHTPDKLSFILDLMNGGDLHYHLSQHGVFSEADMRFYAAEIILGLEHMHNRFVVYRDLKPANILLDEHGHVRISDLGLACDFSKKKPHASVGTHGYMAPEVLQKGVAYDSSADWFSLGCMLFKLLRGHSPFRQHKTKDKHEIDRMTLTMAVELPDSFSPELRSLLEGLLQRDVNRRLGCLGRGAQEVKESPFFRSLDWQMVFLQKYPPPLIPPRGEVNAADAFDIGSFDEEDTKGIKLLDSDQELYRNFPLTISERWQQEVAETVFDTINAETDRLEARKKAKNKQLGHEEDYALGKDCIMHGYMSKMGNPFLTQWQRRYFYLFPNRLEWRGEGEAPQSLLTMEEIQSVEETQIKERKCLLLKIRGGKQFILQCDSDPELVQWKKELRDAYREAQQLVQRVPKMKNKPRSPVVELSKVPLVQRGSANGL

| SMILES | outcome |
| --- | --- |
| Cn1ncnc2c(=O)n(C)c(=O)nc1-2 | inactive |
| O=C1NC(=O)N(c2ccc3c(c2)OCO3)C(=O)/C1=C\c1ccc(-c2ccccc2C(=O)O)o1 | inactive |
| CC[n+]1c(/C=C/N(C)c2ccccc2)sc2ccc(Cl)cc21 | inactive |
| Cc1nc2c(=O)n(C)c(=O)nc-2n(C)n1 | inactive |
